This passage reports outcome and AC50 results from PubChem BioAssay (EPA / NIEHS).

Activity calls are given as the source filed them. How the source made its calls: active means hit-call score of the fitted dose curve at least 0.9, where 1 is the maximum; inactive means score below 0.9.

Hepatocyte nuclear factor 3-beta (Homo sapiens), sequence (Q9Y261 whole entry, looked up): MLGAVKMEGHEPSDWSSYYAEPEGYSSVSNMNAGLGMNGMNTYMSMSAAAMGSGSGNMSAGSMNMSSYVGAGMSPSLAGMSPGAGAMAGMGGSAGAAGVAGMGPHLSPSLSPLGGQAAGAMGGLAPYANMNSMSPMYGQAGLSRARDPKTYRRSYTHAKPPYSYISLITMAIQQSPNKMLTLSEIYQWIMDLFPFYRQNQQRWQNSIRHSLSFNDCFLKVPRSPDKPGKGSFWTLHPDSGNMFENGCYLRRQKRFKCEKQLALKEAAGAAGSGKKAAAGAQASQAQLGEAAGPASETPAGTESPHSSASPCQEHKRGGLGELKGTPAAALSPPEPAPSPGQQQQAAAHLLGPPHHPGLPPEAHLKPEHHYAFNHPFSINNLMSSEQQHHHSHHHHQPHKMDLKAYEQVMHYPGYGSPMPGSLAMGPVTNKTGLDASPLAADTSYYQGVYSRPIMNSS

The target of the experiment is Hepatocyte nuclear factor 3-beta (Homo sapiens) (UniProt Q9Y261). The experiment can be described thus: ATG_FoxA2_CIS: Attagene CIS-FACTORIAL HepG2 Assay for human Forkhead box A2 (FOXA2) (AID 2282942). As to conditions: HepG2 cis-reporter transcription factor activity, 24 h; actives raise or lower the signal. The method, then:
ATG_CIS is a cell-based, multiplexed-readout assay that uses HepG2, a human liver cell line, with measurements taken at 24 hours after chemical dosing in a 24-well plate.ATG_FoxA2_CIS is one of 52 assay component(s) measured or calculated from the ATG_CIS assay. It is designed to make measurements of mRNA induction, a form of inducible reporter, as detected with fluorescence intensity signals by Reverse transcription polymerase chain reaction (RT-PCR) and Capillary electrophoresis technology.Data from the assay component ATG_FoxA2_CIS was analyzed into 1 assay endpoint. This assay endpoint, ATG_FoxA2_CIS, was analyzed with bidirectional fitting relative to DMSO as the negative control and baseline of activity. Using a type of inducible reporter, measures of mRNA for gain or loss-of-signal activity can be used to understand the reporter gene at the transcription factor-level as they relate to the gene FOXA2. Furthermore, this assay endpoint can be referred to as a primary readout, because this assay has produced multiple assay endpoints where this one serves a reporter gene function. To generalize the intended target to other relatable targets, this assay endpoint is annotated to the dna binding intended target family, where the subfamily is forkhead box protein.
Human liver HepG2 cells are transiently transfected with multiple reporter transcription units (MRTUs) in 6-well plates using FuGene 6 reagent (Roche; 3 ml FuGene/1 mg DNA). The MRTU constructs are regulated by a cis-regulating element (promoter). […] A major difference between the CIS and TRANS system is that in CIS activities of endogenous TFs are measured, whereas the TRANS assay evaluates changes in activities of exogenous, chimeric NR-Gal4 proteins. […] At the end of 24 hour incubation, total RNA was isolated using TriZol reagent (Invitrogen). The isolated RNA is then reverse-transcribed using oligo(dT) primer and Mo-MLV reverse transcriptase (Invitrogen) with DNAse I (Ambion) treatment for 30 min. The one-tenth of the produced cDNA was amplified by PCR using Taq DNA polymerase (Invitrogen) and two reporter sequence-specific primers. The PCR products were fluorescently labeled by primer extension with 6-arboxyfluorescein (6-FAM) 5'-labeled reporter sequence-specific primer (2 min at 95 C, 20 s at 68 C and 10 min at 72 C) and these products were digested with 5U of HpaI (New England Biolabs) for 2h at 37 C. The fragments were purified using Qiaquick PCR columns (Qiagen), analyzed on an ABI 3130xL genetic analyzer (Applied Biosystems) with peak positions identified by using a set of X-rhodamine (ROX)-labeled MapMarker1000 molecular weight standards (BioVentures). The raw capillary electrophoresis data was processed using Attagraph software (Attagene).
Turning to `O=C(Cc1ccccc1)OCCc1ccccc1`, the compound was classed as inactive.

On to `COC(F)(C(F)(F)C(F)(F)F)C(F)(C(F)(F)F)C(F)(F)F` (stereo not given), for which the compound was called inactive.

Consider `C[C@@H]1O[C@@H](O[C@H]2C[C@@H](O)[C@]3(CO)[C@H]4[C@H](O)C[C@]5(C)[C@@H](C6=CC(=O)OC6)CC[C@]5(O)[C@@H]4CC[C@]3(O)C2)[C@H](O)[C@H](O)[C@H]1O`, for which the outcome was inactive.

Take `Cc1ccc(CCl)cc1`: the outcome was inactive.

As for `C=C(C)C(=O)OCC(CC)CCCC` (stereo not given), the compound was classed as inactive.

With `Cc1cccc(C)c1NC(=O)CN1CCCC1=O`, the result was inactive.

Regarding `CCC(C)(C#N)N=NC(C)(C#N)CC` (stereo not given), the compound was called inactive.

As for `O=NN1CCOCC1`, the compound was classed as inactive.

Consider `C=C(C)C(=O)OCCCCOC(=O)C(=C)C`, for which the result was inactive.

As to `CC(C)[C@H](C(=O)OC(C#N)c1cccc(Oc2ccccc2)c1)c1ccc(OC(F)F)cc1` (stereo not given in full), the compound was called inactive.

As for `CC(C)O.CC(C)O.OCCN(CCO)CCO.OCCN(CCO)CCO.[Ti]`, the call was inactive.

For `C1CCC(C2CCCCC2)CC1`, the result was inactive.

In the case of `CC(C)(c1ccc(O)c(-c2ccccc2)c1)c1ccc(O)c(-c2ccccc2)c1`, the compound was classed as inactive.

With `Cc1cccc(N=Nc2ccc(N(C)C)cc2)c1`, the compound was classed as inactive.

As for `COc1nn(C(=O)NS(=O)(=O)c2ccccc2OC(F)(F)F)c(=O)n1C`, the result was inactive.

As a reminder, the AC50 is the concentration giving half of the maximal activity seen. Consider `CNC(=O)N(C)c1nc2ccccc2s1`, for which the AC50 was 26.8 µM (active).

With `CCCCOC(=O)COC(=O)c1ccccc1C(=O)OCCCC`, the compound was called inactive.

For `C#CCO`, the result was inactive.

For `C[C@H]1C(=O)O[C@@H]2CCN3CC=C(COC(=O)[C@](C)(O)[C@]1(C)O)[C@H]23`, the result was inactive.

Consider `CCCCS(=O)(=O)Cl`, for which the outcome was inactive.

Turning to `Oc1ccc(Cc2ccc(O)cc2)cc1`, the call was inactive.

Regarding `Nc1c(Oc2ccccc2)cc(O)c2c1C(=O)c1ccccc1C2=O`, the compound was called inactive.

Regarding `CCCCCCCCCCCCCl`, the compound was classed as inactive.

On to `Cc1ccc(OP(=O)(Oc2ccc(C)cc2C)Oc2ccc(C)cc2C)c(C)c1`, for which the compound was called inactive.

On to `OCC(c1ccc(Cl)cc1)c1ccc(Cl)cc1`, for which the compound was classed as inactive.

In the case of `O=[N+]([O-])c1ccc(Cl)c([N+](=O)[O-])c1`, the call was inactive.

As to `O=[N+]([O-])c1ccccc1O`, the compound was called inactive.

With `Cc1ccccc1OP(=O)(Oc1ccccc1)Oc1ccccc1`, the outcome was inactive.

As to `C1CN2CCN1CC2`, the outcome was inactive.

Turning to `ClCCCCl`, the result was inactive.

On to `O=C(O)C1(c2ccc3c(c2)OC[C@H](Cc2ccc(-c4ccccc4)cc2)[C@H]3O)CCCC1`, for which the call was inactive.

`CCOC(=O)OC1=C(c2cc(C)ccc2C)C(=O)NC12CCC(OC)CC2` (stereo not given): the outcome was inactive.

Turning to `CCCCCCCCCCCCCCC(Br)C(=O)O` (stereo not given), the AC50 is 62.4 µM (active).

For `COc1ccc([N+](=O)[O-])cc1O`, the call was inactive.

Regarding `O=C(Cl)OCCOCCOC(=O)Cl`, the compound was classed as inactive.

Turning to `c1ccc2c(c1)Oc1ccccc1O2`, the outcome was inactive.

Regarding `O=S1OC[C@@H]2[C@H](CO1)[C@]1(Cl)C(Cl)=C(Cl)[C@@]2(Cl)C1(Cl)Cl` (stereo not given in full), the call was inactive.

In the case of `CCCCCCCCCCCCOS(=O)(=O)O`, the call was inactive.

Regarding `N#Cc1ccncc1`, the compound was called inactive.

Take `C=CC(=O)OCC(COC(=O)C=C)(COC(=O)C=C)COC(=O)C=C`: the outcome was inactive.
